From paper PMC7862700, “An all-to-all approach to the identification of sequence-specific readers for epigenetic DNA modifications on cytosine”

Columns and labels:
Assay in all cases: DAPPL (digital affinity profiling via proximity ligation, sequencing); 10 mM Tris-HCl pH 7.5, 50 mM NaCl, 1 mM DTT, 4% glycerol, room temperature, 30 min; GST-TFs on glutathione beads, 16-mer random dsDNA library, 0.1% formaldehyde crosslink after washing; high values mean tight binding
FEV = biological target: T1, FEV (Homo sapiens, UniProt Q99581 1-238); conditions: protein: recombinant; tags: N-terminal GST; dsDNA, one strand shown
T1 sequence: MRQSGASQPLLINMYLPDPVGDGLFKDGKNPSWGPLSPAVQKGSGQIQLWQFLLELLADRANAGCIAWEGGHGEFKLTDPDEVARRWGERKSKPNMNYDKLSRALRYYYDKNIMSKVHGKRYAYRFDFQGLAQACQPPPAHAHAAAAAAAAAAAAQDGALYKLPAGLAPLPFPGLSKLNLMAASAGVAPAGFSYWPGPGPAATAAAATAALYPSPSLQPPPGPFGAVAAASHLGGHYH
In short: (§1)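 Binding signal is each hexamer's read frequency for a factor divided by its frequency in the tag-only sample. The factors were GST-fused human transcription factors from yeast, captured on glutathione beads, DNA-barcoded and pooled with that sample. Pools were incubated with 200 nmole of a random double-stranded 16-mer DNA library in Tris/NaCl/DTT/glycerol buffer at room temperature for 30 min, then washed, crosslinked with 0.1% formaldehyde, proximity-ligated with BsaI/T4 ligase (1 h, 37 °C), PCR-amplified and sequenced on an Illumina NextSeq500.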

ETV5 = ETV5 (Homo sapiens, UniProt P41161 1-510); conditions: protein: recombinant; tags: N-terminal GST; dsDNA, one strand shown
Chain of ETV5 (P41161 whole entry): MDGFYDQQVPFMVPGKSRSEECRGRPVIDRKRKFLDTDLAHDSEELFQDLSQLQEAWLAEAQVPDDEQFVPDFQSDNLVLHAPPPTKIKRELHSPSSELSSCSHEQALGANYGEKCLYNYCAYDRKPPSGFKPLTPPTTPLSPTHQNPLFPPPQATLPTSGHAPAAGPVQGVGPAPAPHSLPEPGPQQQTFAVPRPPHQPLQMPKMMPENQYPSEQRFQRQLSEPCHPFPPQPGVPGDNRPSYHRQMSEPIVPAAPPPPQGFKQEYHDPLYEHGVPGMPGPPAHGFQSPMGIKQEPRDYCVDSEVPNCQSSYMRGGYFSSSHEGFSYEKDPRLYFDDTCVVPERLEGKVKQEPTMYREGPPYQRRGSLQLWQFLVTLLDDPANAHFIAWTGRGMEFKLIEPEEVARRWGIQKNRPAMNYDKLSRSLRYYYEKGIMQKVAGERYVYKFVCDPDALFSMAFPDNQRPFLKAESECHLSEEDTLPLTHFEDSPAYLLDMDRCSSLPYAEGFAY
In short: as §1

HSF1 = HSF1 (Homo sapiens, UniProt Q00613 1-529); conditions: protein: recombinant; tags: N-terminal GST; chain copies: 3; dsDNA, one strand shown
Chain of HSF1 (Q00613 whole entry): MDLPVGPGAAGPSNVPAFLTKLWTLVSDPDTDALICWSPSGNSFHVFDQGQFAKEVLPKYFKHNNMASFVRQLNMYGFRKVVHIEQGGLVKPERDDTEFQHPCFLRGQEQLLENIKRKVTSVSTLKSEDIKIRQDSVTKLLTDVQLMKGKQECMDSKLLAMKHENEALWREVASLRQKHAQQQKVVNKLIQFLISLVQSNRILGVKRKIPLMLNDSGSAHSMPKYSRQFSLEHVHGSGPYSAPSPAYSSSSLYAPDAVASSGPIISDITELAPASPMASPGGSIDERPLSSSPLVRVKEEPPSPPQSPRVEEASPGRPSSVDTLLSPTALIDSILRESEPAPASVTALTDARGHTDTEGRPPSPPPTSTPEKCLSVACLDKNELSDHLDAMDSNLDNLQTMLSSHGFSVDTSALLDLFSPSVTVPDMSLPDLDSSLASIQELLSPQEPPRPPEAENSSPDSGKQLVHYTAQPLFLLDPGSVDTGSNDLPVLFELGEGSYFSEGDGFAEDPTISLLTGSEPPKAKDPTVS
In short: as §1

ELF4 = ELF4 (Homo sapiens, UniProt Q99607 1-663); conditions: protein: recombinant; tags: N-terminal GST; dsDNA, one strand shown
Chain of ELF4 (Q99607 whole entry): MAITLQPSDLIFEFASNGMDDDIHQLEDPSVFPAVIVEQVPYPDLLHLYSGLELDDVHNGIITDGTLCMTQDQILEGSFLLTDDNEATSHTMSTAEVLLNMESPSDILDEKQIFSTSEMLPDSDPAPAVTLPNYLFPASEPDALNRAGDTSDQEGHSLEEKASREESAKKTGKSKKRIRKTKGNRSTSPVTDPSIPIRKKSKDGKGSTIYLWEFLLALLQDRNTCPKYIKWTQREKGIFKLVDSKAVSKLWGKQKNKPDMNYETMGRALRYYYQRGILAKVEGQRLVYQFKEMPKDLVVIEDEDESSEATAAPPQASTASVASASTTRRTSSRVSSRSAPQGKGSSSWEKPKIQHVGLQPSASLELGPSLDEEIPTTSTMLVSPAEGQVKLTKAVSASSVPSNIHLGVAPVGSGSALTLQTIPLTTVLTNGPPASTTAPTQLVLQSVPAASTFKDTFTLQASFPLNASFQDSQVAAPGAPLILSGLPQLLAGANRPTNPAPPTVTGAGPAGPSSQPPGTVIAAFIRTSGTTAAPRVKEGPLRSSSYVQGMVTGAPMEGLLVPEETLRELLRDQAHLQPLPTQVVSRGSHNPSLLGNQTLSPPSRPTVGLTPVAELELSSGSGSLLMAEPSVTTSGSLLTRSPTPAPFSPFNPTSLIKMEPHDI
In short: as §1

ELK4 = biological target: T2, ELK4 (Homo sapiens, UniProt P28324-2 1-405); conditions: protein: recombinant; tags: N-terminal GST; dsDNA, one strand shown
T2 sequence: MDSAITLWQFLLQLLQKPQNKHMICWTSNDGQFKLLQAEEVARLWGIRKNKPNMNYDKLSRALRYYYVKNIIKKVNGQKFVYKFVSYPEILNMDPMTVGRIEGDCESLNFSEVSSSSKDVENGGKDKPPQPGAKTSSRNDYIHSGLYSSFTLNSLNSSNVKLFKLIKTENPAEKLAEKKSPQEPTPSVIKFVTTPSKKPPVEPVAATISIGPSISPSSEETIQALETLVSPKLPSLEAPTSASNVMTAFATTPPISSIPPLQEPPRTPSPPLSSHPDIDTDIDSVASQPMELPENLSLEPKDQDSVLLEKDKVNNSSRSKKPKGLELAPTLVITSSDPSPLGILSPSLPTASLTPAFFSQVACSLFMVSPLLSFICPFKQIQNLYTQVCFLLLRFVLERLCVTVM
In short: as §1

ETV2 = biological target: T3, ETV2 (Homo sapiens, UniProt O00321 1-342); conditions: protein: recombinant; tags: N-terminal GST; dsDNA, one strand shown
T3 sequence: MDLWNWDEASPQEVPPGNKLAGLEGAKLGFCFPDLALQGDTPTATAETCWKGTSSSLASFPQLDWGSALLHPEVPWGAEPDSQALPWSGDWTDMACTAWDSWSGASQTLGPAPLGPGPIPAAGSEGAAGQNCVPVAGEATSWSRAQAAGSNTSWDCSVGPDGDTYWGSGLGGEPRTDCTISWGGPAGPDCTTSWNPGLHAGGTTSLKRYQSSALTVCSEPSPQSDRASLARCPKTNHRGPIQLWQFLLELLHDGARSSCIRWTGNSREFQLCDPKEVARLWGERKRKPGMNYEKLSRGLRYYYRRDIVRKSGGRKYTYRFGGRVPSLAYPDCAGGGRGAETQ
In short: as §1

ELF3 = biological target: T4, ELF3 (Homo sapiens, UniProt P78545 1-371); conditions: protein: recombinant; tags: N-terminal GST; dsDNA, one strand shown
T4 sequence: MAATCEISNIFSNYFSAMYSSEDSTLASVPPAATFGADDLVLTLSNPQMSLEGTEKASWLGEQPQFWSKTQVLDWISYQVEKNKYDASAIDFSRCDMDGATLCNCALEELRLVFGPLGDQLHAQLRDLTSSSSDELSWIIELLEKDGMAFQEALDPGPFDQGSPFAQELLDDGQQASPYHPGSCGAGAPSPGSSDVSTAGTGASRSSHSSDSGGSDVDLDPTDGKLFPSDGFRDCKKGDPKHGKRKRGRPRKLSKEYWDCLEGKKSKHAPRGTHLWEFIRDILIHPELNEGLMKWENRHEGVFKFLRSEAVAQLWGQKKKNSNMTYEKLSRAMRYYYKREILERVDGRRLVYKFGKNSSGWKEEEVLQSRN
In short: as §1

CRX = CRX (Homo sapiens, UniProt O43186 1-299); conditions: protein: recombinant; tags: N-terminal GST; dsDNA, one strand shown
Chain of CRX (O43186 whole entry): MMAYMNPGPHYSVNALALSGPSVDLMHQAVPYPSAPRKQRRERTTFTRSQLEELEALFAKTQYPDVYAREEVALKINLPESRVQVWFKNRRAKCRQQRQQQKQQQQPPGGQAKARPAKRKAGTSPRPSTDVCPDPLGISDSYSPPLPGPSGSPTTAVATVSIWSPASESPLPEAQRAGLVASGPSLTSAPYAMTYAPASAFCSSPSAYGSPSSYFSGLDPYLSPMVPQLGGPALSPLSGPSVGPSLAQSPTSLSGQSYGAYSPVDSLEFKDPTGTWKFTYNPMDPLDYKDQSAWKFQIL
In short: as §1

ETV1 = ETV1 (Homo sapiens, UniProt P50549 1-477); conditions: protein: recombinant; tags: N-terminal GST; dsDNA, one strand shown
Chain of ETV1 (P50549 whole entry): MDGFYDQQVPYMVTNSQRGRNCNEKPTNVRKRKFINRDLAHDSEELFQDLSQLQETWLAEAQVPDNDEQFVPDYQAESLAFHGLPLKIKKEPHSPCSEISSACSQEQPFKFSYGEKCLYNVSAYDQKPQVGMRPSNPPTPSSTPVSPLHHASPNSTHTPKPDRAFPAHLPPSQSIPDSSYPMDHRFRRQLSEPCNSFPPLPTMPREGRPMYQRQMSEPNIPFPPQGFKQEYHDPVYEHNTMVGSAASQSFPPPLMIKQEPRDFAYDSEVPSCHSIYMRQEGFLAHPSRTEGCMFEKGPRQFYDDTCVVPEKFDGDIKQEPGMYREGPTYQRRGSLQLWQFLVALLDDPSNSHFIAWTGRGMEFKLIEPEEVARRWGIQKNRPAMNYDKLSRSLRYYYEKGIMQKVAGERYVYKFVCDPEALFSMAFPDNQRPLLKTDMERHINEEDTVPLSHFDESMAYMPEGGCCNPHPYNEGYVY
In short: as §1

ERF = biological target: T5, ERF (Homo sapiens, UniProt P50548 1-548); conditions: protein: recombinant; tags: N-terminal GST; dsDNA, one strand shown
T5 sequence: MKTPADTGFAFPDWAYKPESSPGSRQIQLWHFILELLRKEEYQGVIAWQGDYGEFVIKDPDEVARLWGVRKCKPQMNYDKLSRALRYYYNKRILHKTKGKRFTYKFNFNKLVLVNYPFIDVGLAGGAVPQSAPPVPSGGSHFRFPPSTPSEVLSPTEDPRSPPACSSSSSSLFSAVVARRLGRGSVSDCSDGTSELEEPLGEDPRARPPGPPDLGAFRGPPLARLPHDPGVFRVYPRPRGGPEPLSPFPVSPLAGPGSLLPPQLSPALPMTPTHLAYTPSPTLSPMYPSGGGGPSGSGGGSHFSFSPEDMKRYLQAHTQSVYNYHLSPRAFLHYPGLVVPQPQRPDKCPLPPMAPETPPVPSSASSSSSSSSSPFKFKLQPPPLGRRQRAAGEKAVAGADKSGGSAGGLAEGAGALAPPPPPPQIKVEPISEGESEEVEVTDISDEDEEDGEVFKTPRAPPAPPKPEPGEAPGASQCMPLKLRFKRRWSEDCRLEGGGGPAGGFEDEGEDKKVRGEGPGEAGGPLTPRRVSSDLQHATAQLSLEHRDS
In short: as §1

ETV3L = biological target: T6, ETV3L (Homo sapiens, UniProt Q6ZN32 1-361); conditions: protein: recombinant; tags: N-terminal GST; dsDNA, one strand shown
T6 sequence: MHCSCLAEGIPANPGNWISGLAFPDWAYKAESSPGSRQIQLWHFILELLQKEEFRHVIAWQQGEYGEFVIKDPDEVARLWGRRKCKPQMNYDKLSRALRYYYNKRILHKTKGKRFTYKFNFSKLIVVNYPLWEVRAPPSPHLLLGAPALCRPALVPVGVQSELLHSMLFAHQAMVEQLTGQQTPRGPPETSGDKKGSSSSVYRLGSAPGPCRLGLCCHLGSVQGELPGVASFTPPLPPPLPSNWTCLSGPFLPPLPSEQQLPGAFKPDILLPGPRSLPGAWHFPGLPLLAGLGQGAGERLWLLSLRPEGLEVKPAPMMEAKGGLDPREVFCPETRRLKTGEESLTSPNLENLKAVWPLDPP
In short: as §1

ETS2 = biological target: T7, ETS2 (Homo sapiens, UniProt P15036 1-469); conditions: protein: recombinant; tags: N-terminal GST; dsDNA, one strand shown
T7 sequence: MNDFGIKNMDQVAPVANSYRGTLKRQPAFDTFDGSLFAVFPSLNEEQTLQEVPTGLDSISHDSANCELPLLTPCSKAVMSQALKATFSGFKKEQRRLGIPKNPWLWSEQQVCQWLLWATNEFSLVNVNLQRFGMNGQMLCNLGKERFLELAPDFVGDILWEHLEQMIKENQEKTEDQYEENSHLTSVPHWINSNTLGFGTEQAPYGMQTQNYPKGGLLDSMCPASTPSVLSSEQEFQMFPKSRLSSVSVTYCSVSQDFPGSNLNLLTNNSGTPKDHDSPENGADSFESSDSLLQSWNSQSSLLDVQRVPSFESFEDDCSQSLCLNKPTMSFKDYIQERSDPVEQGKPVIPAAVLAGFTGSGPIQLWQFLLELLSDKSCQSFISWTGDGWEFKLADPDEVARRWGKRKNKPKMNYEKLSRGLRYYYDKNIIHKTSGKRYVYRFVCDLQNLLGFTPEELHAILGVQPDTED
In short: as §1

SPDEF = biological target: T8, SPDEF (Homo sapiens, UniProt O95238 1-335); conditions: protein: recombinant; tags: N-terminal GST; dsDNA, one strand shown
T8 sequence: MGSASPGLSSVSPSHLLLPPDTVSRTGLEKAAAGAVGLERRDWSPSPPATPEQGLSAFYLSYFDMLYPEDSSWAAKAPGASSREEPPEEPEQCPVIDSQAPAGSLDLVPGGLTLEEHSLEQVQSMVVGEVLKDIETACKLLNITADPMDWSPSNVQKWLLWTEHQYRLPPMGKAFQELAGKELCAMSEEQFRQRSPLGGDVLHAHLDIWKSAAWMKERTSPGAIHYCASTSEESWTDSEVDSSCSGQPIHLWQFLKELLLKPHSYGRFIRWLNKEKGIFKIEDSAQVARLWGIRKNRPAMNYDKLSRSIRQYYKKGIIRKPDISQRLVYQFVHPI
In short: as §1

ELF5 = biological target: T9, ELF5 (Homo sapiens, UniProt Q9UKW6-2 1-255); conditions: protein: recombinant; tags: N-terminal GST; dsDNA, one strand shown
T9 sequence: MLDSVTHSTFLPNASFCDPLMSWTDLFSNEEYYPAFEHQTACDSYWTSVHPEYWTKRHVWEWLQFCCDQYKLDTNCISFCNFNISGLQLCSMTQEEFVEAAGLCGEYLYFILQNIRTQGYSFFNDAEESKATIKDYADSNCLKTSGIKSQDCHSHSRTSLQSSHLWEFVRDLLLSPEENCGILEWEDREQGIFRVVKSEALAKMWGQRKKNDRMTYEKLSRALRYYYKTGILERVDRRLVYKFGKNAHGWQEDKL
In short: as §1

ETV3 = biological target: T10, ETV3 (Homo sapiens, UniProt P41162-2 1-143); conditions: protein: recombinant; tags: N-terminal GST; dsDNA, one strand shown
T10 sequence: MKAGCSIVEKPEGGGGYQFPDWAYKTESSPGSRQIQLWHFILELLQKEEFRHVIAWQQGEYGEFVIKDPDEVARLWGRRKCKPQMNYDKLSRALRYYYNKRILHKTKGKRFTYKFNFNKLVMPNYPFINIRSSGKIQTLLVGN
In short: as §1

ETV6 = ETV6 (Homo sapiens, UniProt P41212 1-452); conditions: protein: recombinant; tags: N-terminal GST; dsDNA, one strand shown
Chain of ETV6 (P41212 whole entry): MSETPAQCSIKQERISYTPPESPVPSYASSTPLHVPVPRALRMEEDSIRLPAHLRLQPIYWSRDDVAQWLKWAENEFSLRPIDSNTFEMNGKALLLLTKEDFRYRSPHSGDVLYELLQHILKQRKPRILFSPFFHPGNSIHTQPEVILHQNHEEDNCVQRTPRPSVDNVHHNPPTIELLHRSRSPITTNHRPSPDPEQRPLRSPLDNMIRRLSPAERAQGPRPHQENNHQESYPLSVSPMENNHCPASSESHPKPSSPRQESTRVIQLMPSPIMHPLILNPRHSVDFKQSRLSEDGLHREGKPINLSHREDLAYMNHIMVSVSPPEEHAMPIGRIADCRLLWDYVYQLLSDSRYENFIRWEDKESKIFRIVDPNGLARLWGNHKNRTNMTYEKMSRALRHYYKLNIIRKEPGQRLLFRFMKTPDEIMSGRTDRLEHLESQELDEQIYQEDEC
In short: as §1

CAAAGC
binding signal (FEV): 1.14 fold enrichment (6-mer frequency, TF over GST control) | binding signal (ETV5): 1.05 fold enrichment (6-mer frequency, TF over GST control) | binding signal (HSF1): 1.04 fold enrichment (6-mer frequency, TF over GST control) | binding signal (ELF4): 1.05 fold enrichment (6-mer frequency, TF over GST control) | binding signal (ELK4): 1.24 fold enrichment (6-mer frequency, TF over GST control) | binding signal (ETV2): 1.09 fold enrichment (6-mer frequency, TF over GST control) | binding signal (ELF3): 1.03 fold enrichment (6-mer frequency, TF over GST control) | binding signal (CRX): 1.3 fold enrichment (6-mer frequency, TF over GST control) | binding signal (ETV1): 1.08 fold enrichment (6-mer frequency, TF over GST control) | binding signal (ERF): 1.13 fold enrichment (6-mer frequency, TF over GST control) | binding signal (ETV3L): 1.07 fold enrichment (6-mer frequency, TF over GST control) | binding signal (ETS2): 1 fold enrichment (6-mer frequency, TF over GST control) | binding signal (SPDEF): 1.06 fold enrichment (6-mer frequency, TF over GST control) | binding signal (ELF5): 1.01 fold enrichment (6-mer frequency, TF over GST control) | binding signal (ETV3): 1.08 fold enrichment (6-mer frequency, TF over GST control) | binding signal (ETV6): 1.08 fold enrichment (6-mer frequency, TF over GST control)
